From PubChem BioAssay
VACV mCherry inh – vaccinia inhibition (mCherry reporter); Vaccinia virus mCherry reporter infection, fluorescence; Potency, µM (highest dose often 36.5 µM), for the others: at the highest dose activity change, negative = inhibition, most hits filed as inhibitors; actives 0.63% (n = 310,000); calls by dose curve; tested in A549 cells; also: potency is read from the fitted curve at half-maximal effect; nearly all actives have a fitted effect of over 35% in size
HCMV inh – inhibitors of human cytomegalovirus | HFF cells, HCMV-luciferase reporter, 72 h; active compounds read low | activity change, negative = inhibition, % at 57.5 µM | AID 1259415 | actives 4.5% (n = 410,000); in the data active = activity change below about -60%; inconclusive = no clear call, values can overlap the other calls; inactive = above about -39%
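Inhibition of viral replication was scored as loss of reporter luminescence in HFFs infected with HCMV-luciferase (MOI 1 PFU/cell) for 72 h; compounds tested at 2 doses, normalized to buffer and Salinomycin controls.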
VACV Venus inh – inhibitors of vaccinia virus (Venus reporter); Vaccinia virus Venus reporter expression, fluorescence; Potency, µM (titrated, usually from 36.5 µM), without a hit: at the highest dose activity change, negative = inhibition, usual class: inhibitors; actives 0.46% (n = 330,000); AID 720580; calls by dose curve; tested in A549 cells; also: potency is read from the fitted curve at half-maximal effect; nearly all actives have a fitted effect of over 30% in size
HCV inhibitor – blocks hepatitis C virus | AID 651820 | actives 3.4% (n = 340,000) | Potency, µM (series often up to 41.8 µM), inactives show at the highest dose activity change, negative = inhibition, most hits filed as inhibitors | Huh7.5.1 HCVcc-Cre infection, luciferase reporter, 44 h; active = well fitted inhibition curve with a large enough effect; inconclusive = small, poorly fitted or top-dose-only effect, or another doubt; inactive = no such curve, though single readings can be large or run the other way; also: potency is read from the fitted curve at half-maximal effect
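Compounds are dispensed onto cells plated 4 h earlier at 1,000 per well, with HCVcc-Cre virus (about 0.5 moi) added next. Following 44 h of culture, luminescent signal is measured for 15 sec after 15 min with substrate at room temperature.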
FMDV inh – antivirals against foot and mouth disease virus. FMDV antiviral cell-based qHTS. actives 1.2% (n = 410,000). Potency, µM (doses to about 57.9 µM), inactives show at the highest dose activity change, negative = inhibition, usual class: inhibitors; calls by dose curve; tested in HEK293T cells; also: read-out not given here; potency is read from the fitted curve at half-maximal effect; nearly all actives have a fitted effect of over 45% in size
The depositor's hits bear a star; i = inactive; u = inconclusive; x = no result given; [ ] = remark or other dose. A selection: hits, their analogues and other compounds. The true share with any hit is near 7.3%. % is scaled to controls: 0 for no effect and ±100 for the full control effect.

SMILES	VACV mCherry inh	HCMV inh	VACV Venus inh	HCV inhibitor	FMDV inh
COc1ccc(OC)c(C(=O)Nc2c(O)ccc3ccccc23)c1	13µM*	31	u	u	19%
CCOc1ccc(/C=C/C(=O)c2cc(Br)ccc(=O)c2O)cc1	-28%	2	-21%	u	u
CCn1nc(C)cc1C(=O)NCCN1Cc2ccccc2OC(c2ccccc2F)C1 (configuration not stated)	-20%	x	-7%	x	u
COc1ccc(C=C2C(=O)c3ccccc3C2=O)cc1O	0%	-31	44%	4%	17%
Cc1ccsc1CCN1C(=O)N(c2ccccc2)C(=O)C1CC(=O)Nc1ccc(F)cc1 (configuration not stated)	-2%	12	-2%	x	-2%
CCCCn1c(C)csc1=Nc1cccnc1	i	-63*	-14%	6%	-23%
O=C1c2ccccc2C(Nc2ccc(-c3nc4ccccc4[nH]3)cc2)N1Cc1ccco1 (configuration not stated)	-12%	-39	u	10µM*	0%
CCc1cccc(C)c1NC(=O)CN1CCN(S(=O)(=O)c2ccc(C(C)(C)C)cc2)CC1	u	-20	-20%	2µM*	-24%
Oc1ccc(N2CCN(C(c3ccc(Cl)cc3)c3nnnn3Cc3ccc(F)cc3)CC2)cc1 (configuration not stated)	-10%	x	-14%	x	x
CC(=O)N(O)CCCCCNC(=O)CCC(=O)N(O)CCCCCNC(=O)CCC(=O)N(O)CCCCCN	u	u	-20%	14µM*	-4%
Cc1nc(NCc2cnn(C)c2)sc1-c1ccn(-c2cccc(F)c2)n1	-16%	x	-11%	x	-12%
O=C(CSc1nc2ccccc2s1)N/N=C/c1ccc(C(=O)O)cc1	-1%	-28	-7%	18%	-2%
CCOC(=O)/C=C(\C)Sc1cc(O)c2ccccc2c1O	x	-100*	x	u	28µM*
Cc1ccnc(NC(=O)c2ccccc2NC(=O)c2ccc(Cl)cc2Cl)c1	x	4	x	10µM*	7%
Cc1ccc(-c2[nH]ncc2/C=C(\C#N)C(=O)NC2CCCCC2)cc1	u	-19	u	u	u
O=c1n(Cc2ccc([N+](=O)[O-])cc2)c2ccccc2c2nc(-c3ccccc3)nn12	-24%	68	-18%	x	2%
CC(NCc1ccc2c(c1)OCO2)C(=O)NC1CCCCC1 (configuration not stated)	-11%	3	-7%	5%	-6%
Cc1cccc(NC(=O)c2ccc(Cn3nc(N4CCN(c5ccccc5)CC4)ccc3=O)o2)c1C	-24%	-72*	-19%	x	-24%
Cc1ccc(C)c(-n2nnnc2Sc2nnnn2-c2ccccc2)c1	x	-97*	x	11µM*	16µM*
COc1ccc(/C=C2\C=Cc3ccccc32)cc1OC	3%	x	-12%	x	x
Cc1cc(-c2ccccc2)nc(N/N=C/c2ccc(N(C)C)cc2)n1	x	-37	x	13µM*	-19%
COc1ccc(OC)c(C2CC(=O)c3c([nH]c(C(=O)OC4CCC(C)CC4)c3C)C2)c1 (configuration not stated)	-22%	-9	u	x	-23%
COc1cccc(-c2nn(C)c3sc(C(=O)N4CCN(c5ccccn5)CC4)cc23)c1	u	x	u	10µM*	u
CC1CCN(c2ccc(C(=O)OCC(=O)NCCN3C(=O)CSC3=O)cc2[N+](=O)[O-])CC1	i	-78*	-5%	-26%	u
CCCCNC(=O)O[C@H]1CC[C@@]23CCCN2C(=O)CCC[C@H]3[C@H]1Cc1ccccc1	x	-17	x	x	x
SMILES	VACV mCherry inh	HCMV inh	VACV Venus inh	HCV inhibitor	FMDV inh
Nc1nonc1C(=O)NCCNCc1cc(Br)ccc1OCc1ccccc1F	x	-62*	x	10µM*	u
COc1ccc2nc(C)cc(N3CCOCC3)c2c1	x	-7	x	20%	-18%
N#Cc1c(N)c(C#N)c(-c2ccc3c(c2)OCO3)c2c1CCCC2	-4%	u	3%	-12%	0%
CNC(=S)N(Cc1cccs1)Cc1cc2cc(OC)ccc2[nH]c1=O	-15%	3	1%	-5%	u
COc1ccccc1CCC(=O)N(Cc1ccccc1)c1c(N)n(Cc2ccccc2)c(=O)[nH]c1=O	u	-3	-18%	1.1µM*	-29%
c1cn(-c2cc(-c3ccc4c(c3)OCO4)ncn2)cn1	x	x	x	x	2%
O=C1C=C(Nc2ccccc2O)c2ccccc2C1=O	5µM*	-93*	u	u	u
CCn1c(CN2CCOCC2)nc2cc(NC(=O)c3ccc([N+](=O)[O-])cc3)ccc21	-30%	u	-30%	x	u
Cc1ccc2c(c1)/C(=N/OS(=O)(=O)c1ccccc1)CCS2	x	43	x	-1%	-3%
Cc1c(CCOC(=O)CC23CC4CC(CC(C4)C2)C3)sc[n+]1CC(=O)c1ccccc1	x	48	x	11µM*	u
COc1ccc2cc(C(N)=O)c(=Nc3ccc(C)cc3)oc2c1	-14%	-83*	-6%	-23%	10%
COc1cc2c(NC3CCN(C(C)C)CC3)nc(N3CCCN(C)CC3)nc2cc1OCCCN(C)C	u	x	0.25µM*	x	x
CC1CCc2cc(F)cc3c(=O)c(C(=O)O)cn1c23 (configuration not stated)	-9%	-71*	-7%	2%[8.37 µM]	-12%
COc1cc2nc(N3CCN(C)CC3)nc(NC3CC3)c2cc1OC	-23%	x	-13%	x	x
NCCS	-15%	5	-11%	0.56µM*	2%
CC(O)C(NS(=O)(=O)c1ccc(Cl)cc1)C(=O)OCC(=O)c1ccc2c(c1)NC(=O)CO2 (configuration not stated)	-13%	-1	8%	6%	0%
CCOC(=O)c1c(NC(=O)c2noc3c2CC(C(C)(C)C)CC3)sc2c1CCCC2 (configuration not stated)	-9%[7.34 µM]	15	-8%[7.34 µM]	x	-10%
COc1ccc(OCCCC(=O)Nc2nccs2)cc1	-5%	u	5%	-13%	8%
CCC(=O)C1=C(c2cccc(OC)c2)N(C(=O)CC)n2c(nnc2C2CCCCC2)S1	-38%	-92*	u	x	-19%
O=C(CSc1nnc(-c2ccccc2Br)o1)N1CCN(C(=O)c2ccco2)CC1	13µM*	-25	u	6%	x
O=C(Nc1cccc(-c2cn3ccccc3n2)c1)c1cccc(Cl)c1	u	-33	14µM*	11µM*	u
Nc1c(N(Cc2ccccc2)C(=O)CCc2ccccc2)c(=O)[nH]c(=O)n1Cc1ccccc1	-9%	u	-16%	12%	-2%
COc1ccc(NCc2nnc(SCc3ccc(Cl)cc3)n2-c2ccccc2)cc1	i	-32	-16%	8.9µM*	u
